# Measurements: PubChem BioAssay (NCI)
# This is part of a sample that, as a whole, favours compounds with a hit. Of some 83,000 tested, about 20% had one in any assay.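 Activity criterion: percent growth below 10, measured after cells in 96-well plates were exposed to a single compound concentration for 48 hours.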 Values without a mark were called inactive. Activity calls are given as the source filed them.
# System: NCI-H460 lung
# Experiment: NCI-60 one-dose screen, 48 h (100 = growth as untreated, 0 = no growth, -100 = all killed)
# Settings: 10 µM unless noted
row,SMILES,growth
1,C[PH+](c1nc2ccccc2nc1[PH+](C)C(C)(C)C)C(C)(C)C.C[PH+](c1nc2ccccc2nc1[PH+](C)C(C)(C)C)C(C)(C)C.[Au+].[Cl-] (centres undefined),-85.5% (active)
2,CN(C)CCNC(=O)c1cc2c3cc(Cl)ccc3[nH]c2c2ncccc12,-0.295% (active)
3,CNC(=O)c1ccccc1Oc1nc(Nc2cc(OC)c(OC)c(OC)c2)ncc1Br,43.9%
4,O=C(c1ccccc1)c1ccc(C2CCCCC2)cc1,97%
5,CCCCCCCC[C@@H]1N[C@@H](C(=O)OC)Cc2c1[nH]c1ccccc21,102%
6,Cc1cc(N2CCCCC2)cc(C)c1-c1csc(NC(=O)c2ccncc2)n1,66.9%
7,Cc1nc2sc(C(=O)Nc3ccc(Br)cc3)c(N)c2cc1C(O)c1ccccc1 (centres undefined),69%
8,CCN(CC)CC(O)COc1c(Br)c(Br)c(Br)c2c1OC(C)(C)C2 (centres undefined),27.7%
9,Cc1cccc(CNc2c3ccccc3nc3ccccc23)c1,8.71% (active)
10,Fc1cc2c(cc1Cl)N(c1ncnc3ccc(-c4ccc5n[nH]nc5c4)cc13)CC2,97.1%
11,CC/C(=C(/c1ccc(Cl)cc1)c1ccc(OCCN(C)C)cc1)c1ccc(Cl)cc1,37.3%
12,Cn1cc(-c2nonc2-c2cn(C)c3ccccc23)c2ccccc21,8.94% (active)
13,COC12C=C/C(=C(/C(=O)OCc3ccncc3)C(=O)CCCCCCCCC3(OC)C=C/C(=C(/C(=O)OCc4ccncc4)C(=O)CCCCCCCC1)O3)O2,1.88% (active)
14,COc1cc2ncnc(Nc3ccc(F)c(Cl)c3)c2cc1OCC(=O)N1CCN(c2ccccc2)CC1,95.6%
